{
  "source": "PubChem BioAssay AID1117361",
  "about": "(Southern Research Institute, 2015)",
  "note": "Out of some 3,600 compounds screened, about 900 (25%) were called active. The rule behind the calls is not given here. Only a sample is shown. Measured potencies and affinities stand elsewhere.",
  "data": [
    {"target": "Protein Tat (Human immunodeficiency virus type 1 group M subtype B (isolate HXB2)) (UniProt P04608)", "assay": "HIV-1 Tat–TAR interaction blockers – biochemical, fluorescence polarization, FAM-labeled TAR RNA, counter-screen for Vif-APOBEC3G degradation inhibitor project, dose response (AID 1117361)", "settings": "Tat-TAR RNA binding; series mostly up to 100 µM", "values": [
      {"smiles": "CCN(CC)C(=O)CCNS(=O)(=O)c1ccc(C)cc1", "outcome": "inactive"},
      {"smiles": "Clc1ccc(-c2nnnn2-c2ccc(Cl)c(Cl)c2)cc1Cl", "outcome": "inactive"},
      {"smiles": "CCc1nnc(SCC(=O)NC2CCCCC2)nc1CC", "outcome": "inactive"},
      {"smiles": "Fc1ccc(-c2nnc(Cc3nnc(-c4ccc(F)cc4)o3)o2)cc1", "outcome": "inactive"},
      {"smiles": "O=C(NCc1ccc2c(c1)OCO2)c1cc2ncc(Br)cn2n1", "outcome": "inactive"},
      {"smiles": "Cc1ccc2c(c1C)NC(=O)C2(O)CC(=O)c1ccc2c(c1)OCO2", "note": "(stereo not drawn)", "outcome": "inactive"},
      {"smiles": "CCOc1ccc(N(CC(=O)NCCC2=CCCCC2)S(=O)(=O)c2ccccc2)cc1", "outcome": "inactive"},
      {"smiles": "CCNC(=O)OCC(CC)NC(=O)OCC(C)C", "note": "(stereo not drawn)", "outcome": "inactive"},
      {"smiles": "Cc1cc(C)cc(-c2nnc(SCC(=O)NCc3cccs3)o2)c1", "outcome": "inactive"},
      {"smiles": "CCN(CC)c1ccc(/C=C2\\C(=O)N(c3nnc(C)c(=O)[nH]3)N=C2C)cc1", "outcome": "inactive"},
      {"smiles": "Cc1noc(C)c1C(=O)N1CCN(c2ncccn2)CC1", "outcome": "inactive"},
      {"smiles": "c1ccc(N2CCN(c3ccc4nncn4n3)CC2)nc1", "outcome": "inactive"},
      {"smiles": "CCCCc1ccc(-c2nc(N)n[nH]2)cc1", "outcome": "inactive"},
      {"smiles": "COCCCN1CC23C=CC(O2)C(C(=O)O)C3C1=O", "note": "(stereo not drawn)", "outcome": "inactive"},
      {"smiles": "CC1CCN(c2ccc([N+](=O)[O-])c(SCCO)c2)CC1", "outcome": "inactive"},
      {"smiles": "Cc1ccc(S(=O)(=O)NCCCOC(=O)Nc2ccncc2)cc1", "outcome": "inactive"},
      {"smiles": "O=C(C1CCC(CNc2c(N3CCCCC3)c(=O)c2=O)CC1)N1CCN(C2CCCCC2)CC1", "note": "(stereo not drawn)", "outcome": "inactive"},
      {"smiles": "O=C(CSc1nnnn1-c1ccc2c(c1)CCC2)Nc1ccc2c(c1)OCCO2", "outcome": "inactive"},
      {"smiles": "CCOC(=O)c1c(NC(=O)Cn2nnc(-c3ccccc3Cl)n2)sc(C)c1C", "outcome": "inactive"},
      {"smiles": "Cc1cnc(NC(=O)CSc2nnc(CNc3ccc(F)cc3)n2CC2CCCO2)s1", "note": "(stereo not drawn)", "outcome": "inactive"},
      {"smiles": "COc1ccc(OC)c(NC(=O)CSc2nc3ccccc3c(=O)n2CC2CCCO2)c1", "note": "(stereo not drawn)", "outcome": "inactive"},
      {"smiles": "COC(=O)C1=CN(CC2CCCO2)C=C(C(=O)OC)C1c1ccccc1C(F)(F)F", "note": "(stereo not drawn)", "outcome": "inactive"},
      {"smiles": "Cc1nn(Cc2ccccc2)c(C)c1C(=O)OCC(=O)c1cc(C)n(C2CC2)c1C", "outcome": "inactive"},
      {"smiles": "[O-]/[N+](=C\\C=C\\c1ccccc1)c1ccccc1", "outcome": "inactive"},
      {"smiles": "COc1ccc(C2CC(C(F)(F)F)n3nc(C(=O)NCc4c(C)nn(C)c4C)c(Cl)c3N2)cc1", "note": "(stereo not drawn)", "outcome": "inactive"},
      {"smiles": "O=S1(=O)Nc2c(ccc3cccnc23)-c2ccccc21", "outcome": "inactive"},
      {"smiles": "CCN(CC)c1ccc(NC2=C(Cl)C(=O)c3ccccc3C2=O)cc1", "outcome": "inactive"},
      {"smiles": "O=C1CSC(c2cccnc2)N1Cc1cccnc1", "note": "(stereo not drawn)", "outcome": "inactive"},
      {"smiles": "COc1ccc(OCC(=O)O/N=C(\\N)Cc2ccc(Cl)cc2)cc1", "outcome": "inactive"},
      {"smiles": "CCOC(=O)CN(C(=O)CSc1nnc(COc2ccc(OC)cc2)n1CC)c1ccccc1", "outcome": "inactive"},
      {"smiles": "Oc1c(C(c2ccccc2)N2CCN(Cc3ccccc3)CC2)sc2ncnn12", "note": "(stereo not drawn)", "outcome": "inactive"},
      {"smiles": "Fc1ccc(C(CCCn2nnc(-c3cccnc3)n2)c2ccc(F)cc2)cc1", "outcome": "inactive"},
      {"smiles": "Cc1cc(CN2C(=O)c3ccccc3C2=O)cc(N2CCOCC2)c1", "outcome": "inactive"},
      {"smiles": "Cc1nc2cc(NC(=O)Nc3ccc(N4CCOCC4)cc3)ccc2n1C", "outcome": "inactive"},
      {"smiles": "Oc1ccccc1/C=N/Nc1nccnc1Cl", "outcome": "inactive"},
      {"smiles": "COc1ccc(/C=C/c2nnc(NC(=O)CSc3ccc(C)cc3)s2)cc1", "outcome": "inactive [at 50 µM]"},
      {"smiles": "COC(=O)C(NC(=O)c1ccco1)(Nc1nc(C)cs1)C(F)(F)F", "note": "(stereo not drawn)", "outcome": "inactive"},
      {"smiles": "COC(=O)c1ccc(CSc2nc3ccccc3c(=O)n2-c2ccc(OC)c(OC)c2)o1", "outcome": "inactive"},
      {"smiles": "CCn1cc(C(=O)NCc2ccco2)c2cc(OC)c(OC)cc2c1=O", "outcome": "inactive"},
      {"smiles": "C=CCN1C(=O)CSc2ccc(C(=O)NCc3ccco3)cc21", "outcome": "inactive"},
      {"smiles": "C=CCN1C(=O)c2ccc(C(=O)N3CCN(c4ccccc4OC)CC3)cc2C1=O", "outcome": "inactive"},
      {"smiles": "COC(=O)c1cc(OC)c(OC)cc1NC(=O)c1ccco1", "outcome": "inactive"},
      {"smiles": "CCOC(=O)C1=C(CNCCc2ccc(Cl)cc2)NC(=O)NC1c1ccc2c(c1)OCO2", "note": "(stereo not drawn)", "outcome": "inactive"},
      {"smiles": "CCSc1nnc(NC(=O)c2ccc3ccccc3n2)s1", "outcome": "inactive"},
      {"smiles": "Cc1cc(C)n(-c2nc(Nc3ccccc3C(F)(F)F)nc(-n3nc(C)cc3C)n2)n1", "outcome": "inactive"},
      {"smiles": "O=C(CSc1ccc2nnc(-c3cccnc3)n2n1)NCC1CCCO1", "note": "(stereo not drawn)", "outcome": "inactive"},
      {"smiles": "Cc1c(NC(=O)/C(C#N)=C/C2CC=CCC2)c(=O)n(-c2ccccc2)n1C", "note": "(stereo not drawn)", "outcome": "inactive"},
      {"smiles": "O=C(c1ccccc1Cl)N(C(=O)c1ccccc1Cl)c1nccc(-c2cccs2)n1", "outcome": "inactive"},
      {"smiles": "O=[N+]([O-])c1ccc(/C=N/Nc2nc(N3CCCC3)nc(N3CCCC3)n2)o1", "outcome": "inactive"},
      {"smiles": "Cc1ccccc1Cn1cc(NC(=O)c2cc(C3CC3)on2)cn1", "outcome": "inactive"},
      {"smiles": "CCOC(=O)N1CCN(C(=O)C2CCCN(S(=O)(=O)c3ccc(C)cc3)C2)CC1", "note": "(stereo not drawn)", "outcome": "inactive"},
      {"smiles": "CCN1CCN(c2ccc(S(=O)(=O)N3CCCCC3)cc2NC(=O)Cc2ccc(Cl)c(Cl)c2)CC1", "outcome": "inactive"},
      {"smiles": "Clc1ccc(Nc2nc(C3CC3)cs2)cc1", "outcome": "inactive"},
      {"smiles": "CCN(c1cccc(C)c1)S(=O)(=O)c1cnc[nH]1", "outcome": "inactive"},
      {"smiles": "Cn1nc(-c2ccc(Cl)cc2)c2cc(C(=O)NCCCN3CCOCC3)sc21", "outcome": "inactive"},
      {"smiles": "Cn1nc(-c2ccc(Cl)cc2)c2cc(C(=O)N3CCN(C(=O)c4ccco4)CC3)sc21", "outcome": "inactive"},
      {"smiles": "O=C(O)CC(Cn1cnnn1)c1ccccc1", "note": "(stereo not drawn)", "outcome": "inactive"},
      {"smiles": "COc1ccc(Cl)cc1N(C)C(=O)CCNC(=O)Cn1cnc2ccccc2c1=O", "outcome": "inactive"},
      {"smiles": "Cc1csc(=O)n1CC(=O)OCC(=O)c1ccc(Br)cc1", "outcome": "inactive"},
      {"smiles": "CCOc1cccc(CN2CCCC(C(=O)Nc3cccc(-n4cccn4)c3)C2)c1", "note": "(stereo not drawn)", "outcome": "inactive"},
      {"smiles": "CC(=O)Nc1ccc(S(=O)(=O)Nc2nnc(C(C)C)s2)cc1", "outcome": "inactive"},
      {"smiles": "CSc1nc(N2CCOCC2)c2c(c1C#N)CC(C)(C)OC2", "outcome": "inactive"},
      {"smiles": "N#Cc1nc(-c2ccco2)oc1N1CCN(c2ccccc2)CC1", "outcome": "inactive"},
      {"smiles": "CCOc1cc(S(=O)(=O)N(CC)CC)c(OCC)cc1-n1cnnn1", "outcome": "inactive"},
      {"smiles": "Cc1nnc(NC(=O)c2ccc(S(=O)(=O)N(C)Cc3ccccc3)cc2)o1", "outcome": "inactive"},
      {"smiles": "CC1(C)CC(Nc2ccc(Nc3ccccc3)cc2)CC(C)(C)N1", "outcome": "inactive"},
      {"smiles": "CCC1=C2CC[C@H]3C(=O)NC(=O)[C@H]3[C@H]2[C@@]2(Cc3ccccc3)C(=NCC(=O)OC)OC(=O)N2C1=O", "outcome": "inactive"},
      {"smiles": "Nc1nc(Sc2ccc([N+](=O)[O-])c3nonc23)c2[nH]cnc2n1", "outcome": "inactive"}
    ]}
  ]
}
